system: RXRa DBDmut IVT, anti-RXR (DBD mutation: RXRa K156A/R161A, NR concentration 90 nM); experiment: PBM binding z-score (relative to random genomic background probes); higher = stronger binding; sequences stand for … in GC…GCGATTGACAGCGTAGAATGAAGG
In short: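 Probes were double-stranded and carried 34-nt variable regions with direct-repeat seeds, single-nucleotide variants, half-site ablations and random human genomic background sequences, printed on custom Agilent 4×180K protein-binding microarrays. Arrays were incubated 1 h with ligand-free nuclear receptor dimers in PBS pH 7.4, 2% milk, 0.02% Triton X-100, 1 mM DTT, 0.2 mg/mL BSA and 0.4 mg/ml salmon testes DNA. Antibodies against each partner (one per run) detected binding, and scanned fluorescence was regression-normalized. Binding z-scores use the random background probes as reference.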

Question: GCTCGGAGGACAAGGTCAGAGGTTTGTCCGTAGA was tested. Which PBM binding z-score did it give?
Answer: 0.666

Question: How did the PBM binding z-score turn out when GGAACGAGGGCATTCAAGTTGATAGCATGGCGAT was run?
Answer: 3.23

Question: CGTTACGGGTCACGAGGTTATAGCACGACGAGCG was tested. Which PBM binding z-score did it give?
Answer: 2.01

Question: AGTCAAAGTTCACTAGGTACCGTAAGATTCAGCT was tested. Which PBM binding z-score did it give?
Answer: 4.36

Question: For GGAACGAGGGCAATCGAGTTGATAGCATGGCGAT, which PBM binding z-score is on record?
Answer: 1.84

Question: For GGAGCGAGGGCATTCGAGTTGATAGCATGGCGAT, which PBM binding z-score is on record?
Answer: 2.53

Question: With CTCGAAAGGACGTGCTCAGGTGAGTATACCAAAC as the sequence, how does the PBM binding z-score read?
Answer: 0.19

Question: For TCTCGGAGCACACGAAAGGTCAGAGCTCGACATC, which PBM binding z-score is on record?
Answer: 0.437

Question: TTACCAAGGTGAGCTGATGTCGTTGATCCAACTC was tested. Which PBM binding z-score did it give?
Answer: -0.369

Question: With TTTAGTTGGTCACGGAGGTCACACACGACGGGTA as the sequence, how does the PBM binding z-score read?
Answer: 0.387

Question: TCTAATTGGTCACGGAGGTCACACACGACGGGTA was tested. Which PBM binding z-score did it give?
Answer: 1.55

Question: For TCGAGTAGGTTAGGGACATTCAGAATGGCGTCGA, which PBM binding z-score is on record?
Answer: 0.229

Question: With TCTAGTTGGTCACAGGTCACACACTCGAAATGCG as the sequence, how does the PBM binding z-score read?
Answer: 1.62

Question: How did the PBM binding z-score turn out when TCTATTAGTTGATTAGGTCAACCGAAACAGCGGA was run?
Answer: 1.55

Question: How did the PBM binding z-score turn out when CGAACTAGGTCATCCAGGACAGTGGATACATTGA was run?
Answer: 2.01

Question: With TCGAGTAGGTTAAGGGCATTCAGAATGGCGTCGA as the sequence, how does the PBM binding z-score read?
Answer: 0.693

Question: CGTCCAAGGTCAGAAAGGTCAGTGAATGCCGAGT was tested. Which PBM binding z-score did it give?
Answer: 3

Question: With AGAATGAGGTTATTAAGATCAGGAAATTGCGGTC as the sequence, how does the PBM binding z-score read?
Answer: 1.99

Question: How did the PBM binding z-score turn out when CAAACTAGGTCATTGACAGGACAGTGAATAGTAA was run?
Answer: 2.28

Question: With TCTGCTCGGTCAACGATGGTCAGCTAATCTGCTA as the sequence, how does the PBM binding z-score read?
Answer: 0.129

Question: Which PBM binding z-score does the source give for CCGACTGGTGCAAGGTTACCATAACGCACAGCCA here?
Answer: 0.0825

Question: Which PBM binding z-score does the source give for GCTGCTAGGTCAACTGATGGTCAGCTTAAGCTCG here?
Answer: 1.76

— the supplement of paper PMC6555819
